PubChem BioAssay (NCI)
Compounds without any hit were thinned out: in the full panel of roughly 83,000, 20% have a hit.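 96-well plates, one dose, 48 hours. Percent growth reported; active if below 10.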 Unmarked numbers belong to inactive results. Active and inactive are the calls of the source.

Key:
Assay in all cases: NCI-60 one-dose screen, 48 h (100 = growth as untreated, 0 = no growth, -100 = all killed)
Conditions in all cases: 10 µM unless noted
SR leukemia = tested on: SR leukemia
RPMI-8226 leukemia = tested on: RPMI-8226 leukemia
OVCAR-8 ovarian = tested on: OVCAR-8 ovarian
OVCAR-5 ovarian = tested on: OVCAR-5 ovarian
OVCAR-4 ovarian = tested on: OVCAR-4 ovarian
SK-OV-3 ovarian = tested on: SK-OV-3 ovarian
IGROV1 ovarian = tested on: IGROV1 ovarian
OVCAR-3 ovarian = tested on: OVCAR-3 ovarian
HS 578T breast = tested on: HS 578T breast

| Compound | growth (SR leukemia) | growth (RPMI-8226 leukemia) | growth (OVCAR-8 ovarian) | growth (OVCAR-5 ovarian) | growth (OVCAR-4 ovarian) | growth (SK-OV-3 ovarian) | growth (IGROV1 ovarian) | growth (OVCAR-3 ovarian) | growth (HS 578T breast) |
| --- | --- | --- | --- | --- | --- | --- | --- | --- | --- |
| CC(=O)O[C@H]1C(=O)[C@@]2(C)[C@H]([C@H](OC(=O)c3ccccc3)[C@]3(O)C[C@H](OC(=O)[C@H](OC(=O)OC[C@@H]4COC(C)(C)O4)[C@@H](NC(=O)c4ccccc4)c4ccccc4)C(C)=C1C3(C)C)[C@]1(OC(C)=O)CO[C@@H]1C[C@@H]2O | 25.5% | 5.35% (active) | 16.5% | 6.96% (active) | 64.4% | 12.9% | 16.6% | 8.13% (active) | 2.33% (active) |
| NC(=O)c1c(Br)n(C2OC(CO)C(O)C2O)c2ncnc(N)c12 (stereo not given) | – | – | 5.8% (active) | 24.4% | 16.1% | -8.9% (active) | -48.3% (active) | -43.3% (active) | -8.41% (active) |
| CN1C(=O)C23CC4(C56CC78SSC(CO)(C(=O)N7C5Nc5ccccc56)N(C)C8=O)c5ccccc5NC4N2C(=O)C1(CO)SS3 (stereo not given) | -75.8% (active) | -25.8% (active) | -94.7% (active) | -77.7% (active) | -94.5% (active) | -98.6% (active) | -100% (active) | -97.8% (active) | -54.5% (active) |
| Cc1ccc(C(=O)NCCCOc2ccc(N3C(N)=NC(N)=NC3(C)C)cc2Cl)cc1S(=O)(=O)F | 21.4% | – | 77.2% | 51.6% | 111% | 101% | -28.2% (active) | 121% | 109% |
| COc1ccc(/C=C\c2cc(OC)c(OC)c(OC)c2)cc1OCC(=O)Nc1nc2ccc(C(F)(F)F)cc2s1 | 26.5% | 21.2% | 17.5% | 94.1% | 57.4% | 10.8% | 19.3% | -51.8% (active) | -8.14% (active) |
| O=P(N1CC1)(N1CC1)N1CCc2ccccc21 | – | – | 103% | 112% | 115% | 111% | 130% | 107% | 106% |
| CC[C@H](C)[C@H](NC(=O)[C@H]1CCCCN1C)C(=O)N(C)[C@H](C[C@@H](OC(C)=O)c1nc(C(=O)NC23CC(C(=O)OC)(C2)C3)cs1)C(C)C | 0.833% (active) | 25.6% | 18.6% | 53.7% | 42.7% | 24.4% | 32% | -18.6% (active) | 27.5% |
| Cc1c(O)c(CN(CCCl)CCCl)cc(CN(CCCl)CCCl)c1O | 4.03% (active) | 86.8% | 90.4% | 97.9% | – | 102% | 87.4% | 101% | 86.3% |
| O=C(N/N=C/c1ccc(N(CCCl)CCCl)cc1)c1cccc2ccccc12 | 24.2% | 73.9% | – | 93% | 88.5% | 69.1% | 79.2% | 61.8% | 69.4% |
| CCn1cnc2c(Nc3cccc(Cl)c3)nc(N[C@@H]3CCCC[C@@H]3N)nc21 | -32.7% (active) | -33.2% (active) | – | 3.37% (active) | -7.56% (active) | 40.1% | 5.27% (active) | 0.926% (active) | 26.9% |
| COc1ccc(N(CC(=O)NCCC[Te]c2ccccc2)C(=O)CCSC2=C(C)C(=O)c3ccccc3C2=O)cc1 | – | -40.9% (active) | 8.05% (active) | -57.4% (active) | 20.2% | -55.6% (active) | -68.3% (active) | -40.4% (active) | -10.3% (active) |
| Oc1ccc2c3c1OC1[C@@H](O)CC[C@@]4(O)[C@@H](C2)N(CC2CCC2)CC[C@]314 (stereo not given in full) | 99.5% | 103% | 104% | – | – | 109% | 103% | 116% | 105% |
| CNCc1cccnc1 | – | 101% | 103% | 114% | – | 106% | 114% | 115% | 107% |
| N#CC1(C#N)C(c2ccc(N(CCCl)CCCl)cc2)OC23CCCCC2C1(C#N)C(=N)O3 (stereo not given) | – | 96.2% | 80.6% | 105% | 91.9% | 96.8% | 77% | 98.5% | 101% |
| COC(=O)[C@@H](C)C[C@H](Cc1ccccc1)NC(=O)c1csc(CC[C@H](C(C)C)N(C)C(=O)[C@@H](NC(=O)[C@H]2CCCCN2C)C(C)C)n1 | 15.9% | 19.8% | 20.6% | 54% | 53.2% | 37.7% | 32.4% | -5.55% (active) | 33.2% |
| O=[As](O)(O)c1ccccc1[As](=O)(O)O | 91.3% | 109% | 99.7% | 92.6% | – | 111% | 135% | 103% | 114% |
| CN1CC(CNC(=O)OCc2ccccc2)CC2c3cccc4c3c(cn4C)CC21 (stereo not given) | – | – | 62.4% | 64.6% | – | 69% | 52.6% | 61.9% | 49.4% |
